This is part of a sample that, as a whole, favours compounds with a hit. Of some 83,000 tested, about 20% had one in any assay.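 Compound tested at a single concentration for 48 hours in 96-well plates; a percent growth value below 10 was scored as active.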 Active and inactive are the calls of the source.

The test system of the assay is HCC-2998 colon. Put plainly: NCI-60 one-dose screen, 48 h (100 = growth as untreated, 0 = no growth, -100 = all killed). To be noted: 10 µM unless noted. As for the experimental part: Growth inhibition of the HCC-2998 human tumor cell line is measured as a screen for anti-cancer activity. Cells are grown in 96 well plates and exposed to the test compound for 48 hours. Compounds are tested at a single concentration, which is 10^-5 M for most compounds. The reported endpoint is percent growth (GI% or GIPRCNT), where numbers from 0 - 100% represent growth inhibition, and numbers from -100% - 0 represent cell death. For example, a value of 40 represents 60% growth inhibition. A value of 0 means no net growth occurred over the course of the experiment. A value of -40 indicates 40% of cells at the beginning of the experiment died by the end of the experiment. A value of -100 means all cells are dead at the end of the experiment.
NCI-60 Human Tumor Cell Lines Screen was performed using the standard one-dose NCI protocol, which is described in more detail at https://dtp.cancer.gov/discovery_development/nci-60/default.htm.
Compounds with GIPRCNT values below 10 were considered active. Activity score was based on GIPRCNT using the following formula: […]
Score is 0 for GIPRCNT values of 100 or above, 50 for GIPRCNT values of 0, and 100 for GIPRCNT values of -100.
In the case of `O=C(CCc1nnc2sc(-c3ccc(Cl)cc3Cl)nn12)c1nc2ccccc2[nH]1`, the growth was -90.3% (active).
As to `CN(CC(=O)N(Cc1ccc(C2CCCCC2)cc1)c1ccc(C(=O)O)cc1)S(=O)(=O)c1c(F)c(F)c(F)c(F)c1F`, the growth was -62.9% (active).
To `Cc1nn(-c2ccccc2)c2ncc3c(c12)C(=O)N(Cc1ccccc1)C3=O` belongs 63% (inactive).
Next, `COc1ccc(C(=O)/C=C/c2c(Cl)nc3c(c(C)nn3-c3ccccc3)c2-c2ccc(Br)cc2)cc1`: 114% (inactive); `Clc1ccc([C@@H]2C[C@@H]3Cc4cc(Br)c5ccccc5c4N2O3)c(Cl)c1`: 87% (inactive).
To `c1csc([C@@H]2C[C@@H]3Cc4ccc5ccccc5c4N2O3)c1` belongs 105% (inactive); to `CCCCCCC/C(=N\N=C(N)N)c1ccc(O)cc1`, -77% (active); to `COc1ccc2c(c1)nc(N)c1c3cc(OC)c(OC)cc3cn21`, 54.5% (inactive).
`Cc1nnc(Nc2ccc(NC(=O)Nc3ccc(Cl)cc3)cc2)c2ccccc12`: the growth is 40.5% (inactive).
Next, `O=C(N1CCC(CN=c2cc3n(-c4ccc(Cl)cc4)c4ccccc4nc-3cc2Nc2ccc(Cl)cc2)CC1)N1CC1`: -75.9% (active); `C[C@@H]1CC[C@H]2[C@@H](C)C(O)O[C@@H]3O[C@]4(C)CC[C@@H]1[C@]32OO4` (stereo not given in full): 41.3% (inactive); `C/C(=N/N=C(N)N)c1ccc(Cl)cc1`: 57.8% (inactive).
With `Cc1cc(Cl)ccc1Nc1nc(C(F)(F)F)ccc1C(=O)NCC(=O)N/N=C/c1c(Cl)cccc1Cl`, the growth is 92.9% (inactive).
As for `Cc1cc(C(C)(C)c2cc(C)c(O)c(CN(C)C)c2)cc(CN(C)C)c1O`, the growth was 82.1% (inactive).
To `Nc1ccccc1-c1ccc([N+](=O)[O-])cc1` belongs 29.8% (inactive).
Next, `Nc1nc(SCC2(CCl)COC2)c2[nH]cnc2n1`: 97.7% (inactive); `CCN(CC)CCCCNc1c2ccccc2[n+](C)c2c1[nH]c1ccccc12`: -56.4% (active); `Cc1cc(C)c2c(c1)N1OC(C2)C[C@H]1/C=C/c1ccccc1` (stereo not given in full): 98.2% (inactive).
To `O=C1NC(=O)/C(=C\c2ccccc2)C2=C1CCCC2` belongs 123% (inactive); to `O=C(CCc1nnc(Cn2ccnc2)o1)c1nc2ccccc2[nH]1`, 108% (inactive).
For `O=C(NN(C(=O)c1ccccc1)c1cccs1)c1ccccc1`, the growth was 103% (inactive).
Next, `COc1ccc(C2=NNC(c3cc(Cc4ccc(O)c(C5CC(c6ccc(OC)cc6)=NN5)c4)ccc3O)C2)cc1` (stereo not given): 55.5% (inactive); `COc1ccc(-c2nn(-c3ccccc3)cc2/C=C2\SC(=S)N(CCc3ccc(O)cc3)C2=O)cc1`: 107% (inactive); `c1ccc(-n2nnnc2-c2cccc3ccccc23)cc1`: 23.5% (inactive).
With `O=C1c2nsnc2C(=O)c2c(F)c(F)c(F)c(F)c21`, the growth is -22.4% (active).
Next, `COc1ccc(-n2nc3c(c2-c2ccc(OC)c(OC)c2)-c2oncc2CC3)cc1`: 104% (inactive); `CN(CCOc1ccc(CC2SC(=O)NC2=O)cc1)c1ccccn1` (stereo not given): 112% (inactive); `CN(CC(=O)Nc1nc2ccccc2[nH]1)S(=O)(=O)c1ccc(Cl)cc1`: 91.3% (inactive).
Next, `C=Cc1nn2c(CCC(=O)c3nc4ccccc4[nH]3)nnc2s1`: 98% (inactive); `CC12CCCCC1C(C(N)=O)C(=O)O2` (stereo not given): 99.6% (inactive); `Cc1cc(C)n2nc(SCC(=O)Nc3sc4c(c3C(N)=O)CCC4)nc2n1`: 118% (inactive).
To `COc1ccc(-c2cnnn2-c2cc(OC)c3c(c2)OCO3)cc1` belongs -2.25% (active).
Consider `CC[C@]1(O)CC2CN(CCc3c([nH]c4ccccc34)[C@@](C(=O)OC)(c3cc4c(cc3OC)N(C)[C@H]3[C@@](O)(C(=O)OC)[C@H](OC(C)=O)[C@]5(CC)C=CCN6CC[C@]43[C@@H]65)C2)C1` (stereo not given in full), for which the growth is -23.4% (active).
Take `COc1ccc(C2=NN(C(C)=O)C(c3cc(OC)c(OC)c(OC)c3)C2)cc1` (stereo not given): the growth is 94.9% (inactive).
Next, `O=[N+]([O-])c1ccc(N/N=C\c2ccccc2[N+](=O)[O-])nc1`: 107% (inactive); `O=C(C(=O)N1CCOCC1)c1ccc(OC2OC(CO)C(O)C(O)C2O)cc1` (stereo not given): 127% (inactive); `C=C(C)[C@@H]1C/C=C(/C=O)CC[C@@H]2O[C@@]2(C)CC/C=C(\C)CC1`: 126% (inactive).
Next, `CCN(CC)CCOc1ccccc1-n1c(C)ccc1-c1ccccc1`: 24.2% (inactive); `CCCCCCCCCCCCNc1ncnc2[nH]ncc12`: 92.4% (inactive).
To `COc1cc2cn3c4ccc(O)cc4nc(N)c3c2cc1OC` belongs 27.2% (inactive).
